Assay results reported in PubChem BioAssay (NCI).
The panel holds about 79,000 compounds, 15% with a hit somewhere; the sample as a whole holds those more often. Values without a mark were called inactive. Calls of active or inactive are those of the source. Cut-off read from the data, not from the text of the source: active = growth inhibition above about 70%; inactive = the rest.

Experiment: NCI Yeast Anticancer Drug Screen. Data for the rad52 strain (AID 147);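 note: 0% = growth of vehicle-treated control cultures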
Conditions: S. cerevisiae rad52 mutant growth inhibition; at 1.2 µM; active compounds read high
Summary of the method: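 Read-out: growth inhibition versus vehicle-treated controls. Cells were a DNA repair-deficient yeast strain treated with compounds.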

Row | Compound | growth inhibition
1 | O=C1/C(=C/c2ccccc2)CCCC1CN1CCCCC1 (configuration not stated) | 13%
2 | C#CCN(Cc1ccc2nc(N)[nH]c(=O)c2c1)c1ccc(C(=O)NC(CCC(=O)O)C(=O)O)cc1 (configuration not stated) | 19%
3 | CCOC1(c2cccc([N+](=O)[O-])c2)c2ccccc2Oc2ccccc21 | 0%
4 | O=C(O)CNC(=S)Nc1ccccc1 | -72%
5 | N/C(=N/N=C/c1cc(Br)cc(Br)c1O)NO | -37%
6 | C[Si](C)(C)/C=C/CCNC(C#N)c1ccccc1 (configuration not stated) | -10%
7 | CCCCCCCCCCCCCCCCOP(=O)(O)OCC(N)C(=O)O (configuration not stated) | -2%
8 | CC1=C(C(=O)NCc2ccccc2)C(c2ccccc2)C(C(=O)NCc2ccccc2)=C(C)N1 | -3%
9 | O=[N+]([O-])c1cc(S(=O)(=O)Nc2ccccc2)ccc1Nc1ccccc1 | 0%
10 | COc1cc2ccnc(-c3c4ccccc4c(N)c4c(OC)c(OC)ccc34)c2cc1OC | 5%
11 | CCOC(=O)C(Br)C(Br)c1ccccc1Cl (configuration not stated) | 6%
12 | CCOC(=O)C1=C(C)NC(C)=C(C(=O)OCCNC(=O)c2ccc(N=[N+]=[N-])cc2)C1c1ccccc1C(F)(F)F (configuration not stated) | 4%
13 | Cc1cc(C)c(NC(=S)NC(=O)c2ccccc2)cc1C | -33%
14 | CNCCCNc1c2ccccc2nc2cccc([N+](=O)[O-])c12 | 83% (active)
15 | COc1c(O)c(C=O)c(Br)c(C=O)c1O | 2%
16 | Cc1c(C)c(C)c(CSC(=N)N)c(C)c1C | -23%
17 | O=C(CSC(=S)N1CCCCC1)Nc1nc2c(s1)CCCC2 | 1%
